Source: PubChem BioAssay
Shown are actives, neighbours in structure and some others; about 1.3% of the full set was active somewhere.
PTHR1 ag = qHTS for PTHR1 Agonists: Primary Screen | Parathyroid hormone/parathyroid hormone-related peptide receptor (Homo sapiens), Q03431 | HEK293 GP2 PTHR1 cells, GloSensor cAMP luminescence, 1 h | Potency, µM (highest dose often 115 µM), for the others: at the top dose activation, hits mostly activators | 410,000 compounds, 0.075% hits; further: potency means the concentration at half of the fitted maximal effect; nearly all actives have a fitted effect of over 55% in size
Target sequence (Q03431 whole entry, looked up): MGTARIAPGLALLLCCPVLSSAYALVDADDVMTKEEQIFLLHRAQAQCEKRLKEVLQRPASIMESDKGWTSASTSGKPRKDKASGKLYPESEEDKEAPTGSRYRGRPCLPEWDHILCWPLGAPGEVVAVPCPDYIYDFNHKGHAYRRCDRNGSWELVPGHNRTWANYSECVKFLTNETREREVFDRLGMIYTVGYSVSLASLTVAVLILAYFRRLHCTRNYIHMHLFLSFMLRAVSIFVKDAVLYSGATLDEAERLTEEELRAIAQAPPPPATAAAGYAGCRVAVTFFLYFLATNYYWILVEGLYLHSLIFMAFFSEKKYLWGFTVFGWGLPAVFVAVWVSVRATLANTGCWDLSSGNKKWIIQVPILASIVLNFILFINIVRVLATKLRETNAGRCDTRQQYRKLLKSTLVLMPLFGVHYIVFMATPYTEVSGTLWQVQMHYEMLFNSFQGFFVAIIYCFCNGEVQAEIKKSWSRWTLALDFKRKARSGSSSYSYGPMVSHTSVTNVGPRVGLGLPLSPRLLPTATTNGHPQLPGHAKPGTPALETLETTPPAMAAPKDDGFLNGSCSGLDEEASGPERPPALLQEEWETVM
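HEK-293-derived GP2 cells expressing PTHR1 and a GloSensor cAMP reporter, 3,000/well, plated overnight, given luciferin plus IBMX (each 0.5 mM as added) for 1 h at 37 °C, then compound for 1 h at 37 °C. Luminescence was read after 15 min at room temperature.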
IL-2 act = qHTS of IL-2 Activators; activation, % (series mostly up to about 46 µM); 360,000 compounds, 0.065% hits; IL-2 activation reporter assay, cell-based qHTS; stimulated with anti-CD3/CD4/CD28 beads; in transgenic mouse T cells; in the data active means activation above about 50%; inconclusive means mostly about 30% to 49%; further: 0% is about no effect
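Unstimulated transgenic mouse T cells, 750 per well, received compound and, after 60 minutes, anti-CD3/anti-CD4 bead plus anti-CD28 stimulation. EGFP and DsRed were quantified after 18 hours.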
BRCA1 expr act = qHTS Assay to Identify Small Molecule Activators of BRCA1 Expression; MCF7-BRCA1-FFLuc reporter, luminescence, 48 h; response scale: scaled: vehicle 0%, 10 µM genistein 100%; Potency, µM (doses to about 46.1 µM), inactives show top-dose activation, most hits filed as activators; 380,000 compounds, 1.1% hits; further: potency means the concentration at half of the fitted maximal effect; nearly all actives have a fitted effect of over 80% in size
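Compounds are tested at multiple concentrations on MCF7 BRCA1-luciferase reporter cells seeded at 2000 per well; after 48 h, a single luminescence end-point is taken and curves fitted to the normalized data.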
Mito fusion act = qHTS Assay for Small Molecule Inhibitors of Mitochondrial Division or Activators of Mitochondrial Fusion; S. cerevisiae fusion-defective mutant growth rescue, CellTiterGlo 48 h; Potency, µM (series often up to 46.1 µM), without a hit: at the highest dose growth rescue (activation), actives largely listed as activators; 320,000 compounds, 0.23% hits; further: potency means the concentration at half of the fitted maximal effect; % of control where 0% means no effect; nearly all actives have a fitted effect of over 45% in size
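Compounds are tested for their ability to restore growth of mitochondrial fusion-defective yeast strains at non-permissive 37C in YPEG medium over 48 hours. Viability is quantified by luciferase luminescence.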
TCR activator = Activators of T cell receptors: qHTS campaign; primary human leukocytes, anti-CD3, IL-2 HTRF, 48 h; Potency, µM (highest dose often 9.22 µM), for the others: at the top dose activation of IL-2 secretion, most hits filed as activators; 330,000 tested, under 10 active; further: % of control where 0% means no effect
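IL-2 release read by HTRF sandwich (Eu cryptate donor, d2 acceptor, 665 nm emission) after 48 hr exposure of primary human leukocytes to compound together with anti-CD3 beads in the absence of co-stimulatory signals.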
BCR signal inh = qHTS Assay to Find Inhibitors of Chronic Active B-Cell Receptor Signaling; ABC-DLBCL IkBa-CBG/CBR reporter, luminescence ratio, 4 h; 340,000 compounds, 0.05% hits; Potency, µM (doses to about 46.1 µM), for the others: at the top dose activity change, negative = inhibition, actives largely listed as inhibitors; active means well fitted inhibition curve with a large enough effect in the signal ratio, with a control signal flat, not every such curve was filed as active; inconclusive means small, poorly fitted or top-dose-only effect, or effect the other way, or a change in a side signal; the % refers to the signal ratio;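 further: potency means the concentration at half of the fitted maximal effect; plate controls were basal doxycycline-induced cells for no effect and cells given 10 µM MG132 for full effect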
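Doxycycline induced both beetle luciferases in TMD8 lymphoma cells; IKK-driven degradation limits the IkappaBalpha-fused green signal, while red luminescence normalises for cell number and nonspecific effects. Compounds tested up to 46 uM, 4 hrs.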
Numbers without * were called inactive; i = inactive; ? = inconclusive; . = no result shown; ! = a repeat was not active; [ ] = another dose, or the depositor's remark. Unless noted, the call rests on the fitted dose curve; in most records, active means well fitted curve in the direction sought with a large enough effect; inconclusive means small, poorly fitted or top-dose-only effect, or another doubt; inactive means no such curve, though single readings can be large; an effect the other way counts as inactive or inconclusive.

SMILES | PTHR1 ag | IL-2 act | BRCA1 expr act | Mito fusion act | TCR activator | BCR signal inh
O=S(=O)(c1ccc(Br)s1)N1CCC2(CC1)OCCO2 | i | -3 | -15% | -1% | 2% | 2%
O=C(CSc1ncccn1)Nc1ccc2c(c1)OCO2 | i | -1 | 50% | . | 2% | 1%
CCc1ccc(NC(=O)COC(=O)c2ccccc2OCC(=O)N(C)C)cc1 | . | . | 4% | . | . | .
CC(=O)NCCNC(=O)c1ccc(CSc2ccc(Cl)cc2)cc1 | -7% | -3 | 11µM* | -3% | 8% | 0%
Cn1cccc1C(=O)OCC(=O)NCc1ccc2c(c1)OCO2 | -9% | 0 | 16% | -7% | 2% | ?
CC1=C(C)C(=O)C(CCCCC#CCCCC#CCO)=C(C)C1=O | -33% | 0 | -16% | 18µM*! | -1% | ?
CCOC(=O)c1cnc(SCC(=O)c2ccc(C)cc2)nc1N | -18%[57.5 µM] | 0 | -18% | -4% | 7%[46.1 µM] | 1%
Cc1cc(/C=C(\C#N)C(=O)Nc2ccccc2)c(C)n1-c1cccnc1 | -33% | -1 | 5.6µM* | 0% | 2%[46.1 µM] | 5%
COc1ccc2c(/C=C/c3cc[n+](C)cc3)c[nH]c2c1 | i | 28 | -70% | -6% | -9% | 1%
O=C(CCSc1ccccc1)NC1CCCCCC1 | -30% | 0 | 7.1µM* | 12% | 0% | ?
Cc1ccc(C(=O)Nc2nccs2)s1 | 10% | -1 | 11µM* | 7% | -3% | ?
COc1ccc2c(c1)-c1nc(NC(=O)c3ccco3)sc1CC2 | -20% | 0 | 14% | 4% | -6% | ?
COCCNc1oc(-c2ccc(C)cc2)nc1C#N | -70% | 1 | ? | 0% | -1% | ?
CC(=O)C(Cc1ccccc1)NC(=O)COC(=O)c1cc(S(=O)(=O)N2CCOCC2)ccc1F (stereo not drawn) | -3% | 1 | 12% | . | . | .
CCNC(=S)Nc1ccc2c(c1)oc1ccccc12 | -12% | 0 | 4.5µM* | . | 3% | .
COc1cc(CNC(=O)C2CC2)ccc1OCc1ccccc1 | -8% | 2 | 13µM* | -4% | 0% | 2%
CN(C)C1(CNC(=O)c2cccc(S(=O)(=O)NCc3ccccc3)c2)CCCCC1 | 32µM* | 0 | -5% | -1% | 0% | -5%
O=C(O)c1ccccc1CSc1nc2ccccc2o1 | -12%[57.5 µM] | 2 | 8.9µM* | 5% | -5% | ?
CCc1nn2c(=O)cc(COC(=O)c3ccc(NC(=O)CCc4ccccc4)cc3)nc2s1 | i | . | . | . | . | .
COc1ccccc1CCNC(=O)c1nc(-c2cccs2)no1 | -24% | -4 | 4µM* | 16% | 0% | -8%
O=Cc1ccc(OCc2ccccn2)cc1 | -6%[57.5 µM] | -3 | 62% | -6% | -3%[46.1 µM] | -1%
Cc1ccc2c(c1)NC(=O)c1cccnc1N2 | -40%[57.5 µM] | 0 | 4.5µM* | 0% | 5% | ?
CC(C)N1CC(O)=C(c2nc3ccccc3[nH]2)C1=N | -4%[57.5 µM] | -3 | 8.9µM* | -3% | 8% | -19%
COc1cc2nc(Cl)nc(NC(C)C)c2cc1OC | . | . | -9% | . | . | .
Cc1ccc(Nc2cc(C)nc(-c3ccccc3)n2)cc1 | -38% | -2 | 3.2µM* | -15% | 0% | 12%
SMILES | PTHR1 ag | IL-2 act | BRCA1 expr act | Mito fusion act | TCR activator | BCR signal inh
CCOC(=O)c1sc2ncn(CC(=O)Nc3cc(C)on3)c(=O)c2c1C | -4% | 0 | 7% | -4% | 11% | 1%
CCc1ccc(Oc2cc(C)nc(N)n2)cc1 | -23% | 0 | 3.2µM* | 0% | 0%[46.1 µM] | 0%
O=C(CN1C(=O)NC2(CCCCCC2)C1=O)c1ccc(F)cc1 | -24% | 1 | -1% | 5% | 2% | 2%
Cc1ccccc1NC(=O)c1sc2nc3n(c(=O)c2c1C)N=C(c1ccccc1)CS3 | i | . | . | . | . | .
O=C(NCC1CCCCC1)c1ccc(F)cc1Cl | i | 0 | 5.6µM* | -3% | . | ?
CCOC(=O)C1(Cc2cccc(OC)c2)CCCN(C(=O)CCN2CCCO2)C1 (stereo not drawn) | -18% | -1 | 4µM* | 1% | 1% | 2%
Cc1ccc(C)c(CN2C(=O)c3ccccc3Sc3ccc(C(=O)NCc4ccco4)cc32)c1 | i | . | . | . | . | 0%
COc1ccc(/C=C2\SC(=S)N(CCCC(=O)Nc3cc(C)on3)C2=O)cc1OC | i | 17 | -19% | -11% | 4% | ?
O=C(Cn1cc(C(=O)C2CC2)c2ccccc21)NCc1ccccc1 | -15%[57.5 µM] | 0 | 13µM* | 0% | -3%[46.1 µM] | 12%
Cc1cc(C(=O)N/N=C/c2cccc([N+](=O)[O-])c2)c(C)n1-c1ccccc1 | -6% | -3 | 45% | -1% | 6%[46.1 µM] | ?
CC(C)C(=O)NCCc1c[nH]c2ccccc12 | -16% | -1 | 27% | 0% | 3%[46.1 µM] | 4%
O=C(Nc1ccc(-c2cnco2)cc1)c1ccc(F)cc1F | i | 0 | 5µM* | -2% | -1% | ?
NNC(=O)/C(=C/c1cccs1)NC(=O)c1ccccc1Cl | i | -1 | -14% | 1% | . | 11µM*
CN1CCCC1CCNc1ccc2c(=O)c3ccccc3oc2c1 (stereo not drawn) | i | 0 | 13µM* | 1% | -4% | ?
CC1(C)CC[C@]2(C(=O)n3ccnc3)CC[C@]3(C)[C@H](C(=O)C=C4[C@@]5(C)C=C(C#N)C(=O)C(C)(C)[C@@H]5CC[C@]43C)[C@@H]2C1 | -1% | -6 | -96% | . | -1% | .
O=C(/C=C/c1ccccc1)c1ccc2c(c1)OCCCCO2 | -8%[57.5 µM] | -4 | 2.2µM* | 1% | -1% | ?
COc1ccc(C(=O)Nc2ccc(C(F)(F)F)n(C)c2=O)cc1 | -5% | 1 | 11µM* | 9% | 12%[46.1 µM] | ?
NC(=O)C1CCN(C(=O)c2ccc(-c3ccccc3Cl)o2)CC1 | -7% | 0 | 106% | -1% | 3% | -1%
Cc1ccc(/C=C/c2onc(C)c2S(=O)(=O)N2CCC(C(=O)Nc3ccc(C)c(N(C)C)c3)CC2)cc1 | -12% | . | . | . | . | .
COc1cc(OC)cc(C(=O)NCC(c2cccs2)S(=O)(=O)c2ccc(F)c(C)c2)c1 (stereo not drawn) | -18% | . | . | . | . | .
Cc1[nH]c2ccccc2c1-c1csc(NC(=O)CSCCO)n1 | i | 0 | -15% | 20µM* | -2% | ?
O=C(NCc1csc(-c2ccccc2)n1)c1ccco1 | -11%[57.5 µM] | 0 | 10µM* | 0% | -4% | ?
